From PubChem
Sampled rows, rich in hits. Any-hit rate of the full collection: about 2.9%.
B2AR ag: activates human beta-2 adrenergic receptor causing internalization; P07550; Am2.2-beta2AR cells, FAP receptor internalization, flow cytometry; response, % (no concentration beside the values); 340,000 compounds, 0.43% hits; AID 504454;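 active means response above a set limit, near 3 SD of response in nonfluorescent compounds, cut at about 42% in these data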
GRK2 aptamer HTS: inhibitors of human GRK2 displacing RNA aptamer. inhibition of aptamer binding, % at 10 µM. 330,000 compounds, 0.59% hits. bead flow cytometry, FAM-aptamer displacement from GRK2;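 active means inhibition of aptamer binding above 40%, roughly 3 SD of noise, on plates passing a quality check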;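 further: median bead fluorescence of bound FAM aptamer so fluorescent compounds give negative values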
MEKK3 PB1 HTS: MEKK3-MEK5 PB1 interaction, increase or decrease; Q99759; bead-based flow cytometry, Alexa488-MEK5 binding to MEKK3; actives lie on both sides; 0 = blocked by unlabeled MEK5, 100 = vehicle; 290,000 compounds, 1.4% hits; binding response (% of control), % at 10 µM;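 active means binding response more than 3 SD above or below the average of its plate-row segment, actives on both sides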;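 further: Alexa488 bead fluorescence after subtracting the streptavidin-only scavenger bead signal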
Target sequence (Q99759 whole entry, looked up): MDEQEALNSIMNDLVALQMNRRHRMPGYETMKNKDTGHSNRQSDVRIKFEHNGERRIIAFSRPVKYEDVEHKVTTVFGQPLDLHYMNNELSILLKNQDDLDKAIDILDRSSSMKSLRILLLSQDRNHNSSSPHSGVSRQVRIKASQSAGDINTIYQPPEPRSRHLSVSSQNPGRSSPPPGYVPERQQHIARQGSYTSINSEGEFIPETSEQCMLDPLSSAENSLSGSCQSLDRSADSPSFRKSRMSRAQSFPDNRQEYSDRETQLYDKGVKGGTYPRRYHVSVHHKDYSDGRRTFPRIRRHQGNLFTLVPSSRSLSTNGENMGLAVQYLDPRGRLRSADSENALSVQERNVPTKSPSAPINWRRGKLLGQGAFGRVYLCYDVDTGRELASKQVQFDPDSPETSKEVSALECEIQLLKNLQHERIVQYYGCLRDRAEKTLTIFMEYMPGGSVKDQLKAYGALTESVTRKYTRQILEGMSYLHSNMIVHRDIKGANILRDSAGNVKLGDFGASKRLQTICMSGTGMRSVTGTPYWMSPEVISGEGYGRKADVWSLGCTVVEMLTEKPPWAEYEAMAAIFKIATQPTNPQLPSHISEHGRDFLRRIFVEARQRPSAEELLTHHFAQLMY
MEKK2wt PB1 HTS: raises or lowers MEK5 binding to wildtype human MEKK2 PB1 domain | Q9Y2U5 | bead flow cytometry, Alexa488-MEK5 binding to MEKK2 WT; actives lie on both sides | binding response (% of control), % at 10 µM | 290,000 compounds, 1.1% hits | AID 1531; in the data active means binding response below about 67% or above about 130%
MEKK2 mut-MEK5: signal of MEK5 binding to mutant human MEKK2 PB1 domain; bead flow cytometry, Alexa488-MEK5 binding to MEKK2 mutant; percent response, % at 10 µM; 290,000 compounds, 0.35% hits; AID 1530; in the data active means percent response above about 24%, passing the limit was not always enough
GRK2 CP1: human GRK2 inhibition confirmation, cherry pick 1; shares compounds with GRK2 aptamer HTS; bead-bound GRK2, FAM-aptamer displacement, flow cytometry; aptamer displacement, % at 10 µM; 2,000 compounds, 4% hits;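 active means aptamer displacement above 40%, near three times the noise of non-fluorescent compounds, on plates passing quality checks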;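 further: negative values mostly reflect intrinsic compound fluorescence rather than true enhancement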
Aptamer quench: counter-screen for GRK2 aptamer inhibitors: fluorescent aptamer quenchers; AID 504521; fluorescence change (kMESF span), kMESF (no concentration beside the values); 110 tested, under 10 active; shares compounds with GRK2 aptamer HTS; Fluorescent RNA aptamer beads, quenching, flow cytometry; stronger effect = higher value;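 active means compounds whose bead fluorescence drops by more than 37 kMESF across the dose range, marking them as dye quenchers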
FAM quench CP1: counter-screen for GRK2 aptamer inhibitors: fluorescent aptamer quenchers; shares compounds with GRK2 aptamer HTS; Carboxyfluorescein RNA aptamer on beads, flow cytometry quenching; stronger effect = lower value; fluorescence response (% of DMSO), % at 10 µM; 2,000 tested, under 10 active; AID 504580;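 active means compounds that quench the bead-bound fluorescent RNA probe, cutting fluorescence to under half of the solvent control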;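 further: counterscreen run without GRK2 so only probe quenching by compound is measured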
GRK2 confirm 2: confirmation of human GRK2 inhibitors binding RNA aptamer site; shares compounds with GRK2 aptamer HTS; bead-bound GRK2, FAM-aptamer displacement, flow cytometry; inhibition of aptamer binding, % at 10 µM; 360 tested, under 10 active;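 active means inhibition of aptamer binding above 40%, about triple the noise seen with nonglowing compounds, on plates passing quality control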;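 further: negative values mostly come from compounds that fluoresce themselves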
Aptamer quench 2: aptamer fluorescence quenching in GRK2 counter-screen dose response; 25 tested, under 10 active; change in fluorescence (kMESF span), kMESF (no concentration beside the values); Streptavidin beads, FAM-RNA aptamer fluorescence quenching, flow cytometry; AID 504819; shares compounds with GRK2 aptamer HTS;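 active means compounds quenching the bead-bound labeled aptamer, with fluorescence dropping by more than 37 kMESF over the dose range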
FAM quench CP2: counter-screen for GRK2 binding hits: quenchers of fluorescent RNA aptamer; 360 tested, under 10 active; shares compounds with GRK2 aptamer HTS; AID 588494; fluorescence response vs DMSO, % at 10 µM; carboxyfluorescein RNA aptamer beads, flow cytometry quenching; stronger effect = lower value;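 active means response vs DMSO under 50%, meaning signal dropped by over half, treated as fluorescence quencher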;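 further: labelled aptamer on streptavidin beads without GRK2 as a quench counter-screen; 100% = bead fluorescence of DMSO wells and lower means quenching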
FAM quench DR: counter-screen for GRK2 aptamer binding inhibitors: aptamer fluorescence quenching | Bead-bound FAM RNA aptamer fluorescence quenching, flow cytometry; stronger effect = lower value | fluorescence ratio to DMSO, % at 11.1 µM | AID 588496 | shares compounds with GRK2 aptamer HTS | 35 tested, under 10 active;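 active means compounds that dim the fluorescent label, raw bead signal shifting by over 33 units between lowest and highest dose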
* = called active by the depositor; nt = no result given.

SMILES	B2AR ag	GRK2 aptamer HTS	MEKK3 PB1 HTS	MEKK2wt PB1 HTS	MEKK2 mut-MEK5	GRK2 CP1	FAM quench CP1	others
NS(=O)(=O)c1ccc(CCNC(=O)CCS(=O)(=O)c2ccc(Br)cc2)cc1	-2.9	87.0*	97.0	100.0	-16.0	nt	nt	GRK2 confirm 2=74.3*;Aptamer quench 2=2.7;FAM quench CP2=101.0;FAM quench DR=101.0
O=C(COC(=O)c1cc(Cl)ccc1O)NNC(=O)c1ccccc1F	-5.3	1.0	nt	nt	nt	nt	nt
CC1CCCCN1C(=O)Nc1cccc(C(F)(F)F)c1 (configuration not stated)	-10.2	0.0	105.0	104.0	6.0	nt	nt
COc1ccccc1NC(=S)NCCc1c[nH]c2ccccc12	6.0	2.0	92.0	90.0	-5.0	nt	nt
Cc1coc2c(C)c3oc(=O)c(CCC(=O)NCCCN4CCOCC4)c(C)c3cc12	1.1	0.0	98.0	103.0	-1.0	-0.8	97.0
CC(C)(C)OC(=O)N1CCC(c2cc(=O)n3[nH]c(-c4ccc(Cl)cc4)cc3n2)CC1	-3.2	88.0*	96.0	99.0	-7.0	-25.9	94.1
CCOc1ccc(NC(=S)NC(=O)c2ccco2)cc1	1.5	74.0*	87.0	74.0	1.0	-2.8	101.3
O=C(O)c1c2c(nc3ccccc13)/C(=C/c1ccc(O)cc1)CC2	-3.1	67.0*	103.0	106.0	0.0	50.2*	98.5	Aptamer quench=8.9
CSc1ccccc1NC(=O)CN(C)C(=O)c1ccc(NC(=O)c2cccs2)cc1	1.7	5.0	nt	nt	nt	nt	nt
CCc1ccccc1NC(=O)CSc1nc2n[nH]c(C)c2c(=N)n1-c1ccc(OC)cc1	3.4	nt	107.0	106.0	13.0	nt	nt
COc1cccc(CN2CCC(C(=O)N3CCN(c4ccccc4F)CC3)CC2)c1OC	-1.2	60.0*	97.0	101.0	-1.0	nt	nt	GRK2 confirm 2=-2.5;FAM quench CP2=100.0
O=C(CCS(=O)(=O)c1ccc2c(c1)NC(=O)CS2)NCCc1ccccc1	7.8	0.0	99.0	100.0	4.0	nt	nt	GRK2 confirm 2=6.9;FAM quench CP2=99.0
CN(CCO)c1ccc(C=NNc2ccc([N+](=O)[O-])cc2S(=O)(=O)Nc2ccccc2C(=O)O)cc1	nt	35.0	nt	nt	nt	11.5	100.8
COc1ccc(CCNC(=O)C(=O)NCC2OCCN2S(=O)(=O)c2cc(F)ccc2F)cc1OC (configuration not stated)	-3.5	78.0*	102.0	96.0	-1.0	-2.9	99.4
Cc1ccc(S(=O)(=O)Nc2cc(Cl)c(O)c3ncccc23)cc1	3.6	55.0*	101.0	103.0	5.0	nt	nt	GRK2 confirm 2=-30.3;FAM quench CP2=111.0
O=P(c1ccccc1)(c1ccccc1)c1cc(S(=O)(=O)O)ccc1O	-2.3	74.0*	106.0	104.0	6.0	52.4*	98.4	Aptamer quench=1.5
O=C(/C=C/c1ccccc1)OCC(=O)N1CCCC1	-1.0	1.0	nt	nt	nt	nt	nt
C=C(C)CSc1nc2sc3c(c2c(=O)n1-c1ccc(C)cc1)CCN(C)C3	9.2	nt	100.0	108.0	5.0	0.1	100.6
Cc1ccc(S(=O)(=O)N2CCN(C(=O)COC(=O)CCOc3ccccc3)CC2)c(C)c1	-3.2	63.0*	nt	nt	nt	-2.7	99.9
CNS(=O)(=O)c1cccc(C(=O)OCc2cc(=O)oc3c(C)c(O)ccc23)c1	6.1	5.0	103.0	105.0	0.0	nt	nt
O=C(CN1CCN(S(=O)(=O)c2ccc(Cl)cc2)CC1)NC1CC1	2.8	0.0	99.0	101.0	2.0	nt	nt
COc1ccc(CNC(=O)CCS(=O)(=O)c2ccc(Br)cc2)cc1	0.6	89.0*	100.0	98.0	6.0	37.8	101.7	Aptamer quench=8.5;Aptamer quench 2=1.8;FAM quench DR=103.0
C=CCNC(=O)c1ccc(-c2cccc([N+](=O)[O-])c2)o1	-13.2	0.0	96.0	103.0	-3.0	nt	nt
COc1ccc(OC)c(CNC(=O)c2ccc(C)c(NC(=O)C3=C(C)OCCS3)c2)c1	2.2	0.0	98.0	101.0	3.0	-0.4	101.0
Cc1ccc(C2(C)NC(=O)N(CC(=O)N3CCN(C(=O)c4cccs4)CC3)C2=O)cc1 (configuration not stated)	3.0	0.0	nt	nt	nt	nt	nt
SMILES	B2AR ag	GRK2 aptamer HTS	MEKK3 PB1 HTS	MEKK2wt PB1 HTS	MEKK2 mut-MEK5	GRK2 CP1	FAM quench CP1	others
C/C(=N\NC(=O)c1cccs1)c1ccc2ccccc2c1	4.4	12.0	103.0	106.0	3.0	0.8	101.8
COc1ccc(CCC(=O)N2CCN(S(=O)(=O)c3cccs3)CC2)cc1	-0.8	nt	nt	nt	nt	nt	nt
COc1ccc(OC)c(NC(=O)CCS(=O)(=O)c2cc3c(cc2C)NC(=O)CO3)c1	13.3	0.0	97.0	99.0	2.0	nt	nt	GRK2 confirm 2=-3.3;FAM quench CP2=106.0
O=C(Cc1ccccc1)NC1CCSc2ccccc21 (configuration not stated)	2.1	0.0	104.0	106.0	8.0	nt	nt
O=C(CSc1cn(CCNC(=O)c2cccs2)c2ccccc12)NC1CCCC1	23.0	0.0	106.0	103.0	8.0	nt	nt	GRK2 confirm 2=-0.1;FAM quench CP2=106.0
Cc1cccc(NC(=O)CCC(=O)N/N=C/c2ccc(O)cc2O)c1	3.4	56.0*	106.0	108.0	7.0	1.5	104.8
O=C(c1cccc(S(=O)(=O)N2CCc3ccccc32)c1)N1CCN(c2ccccc2)CC1	5.2	nt	nt	nt	nt	6.5	91.9
CCOc1ccc(CCNC(=O)Cn2nc(C)c3c(C)n(-c4ccccc4)nc3c2=O)cc1OCC	-3.9	1.0	104.0	104.0	6.0	nt	nt
O=C(O)c1ccc(-c2ccc(/C=c3/sc4nc5ccccc5n4c3=O)o2)cc1Cl	-210.5	80.0*	100.0	95.0	-3.0	60.1*	94.5	Aptamer quench=10.1
Cc1cccc(/N=C/c2sc3ccccc3c2O)n1	9.7	0.0	97.0	101.0	-1.0	nt	nt
COc1cccc(OC)c1OC(=O)C1CC(=O)N(c2ccc3c(c2)OCCO3)C1 (configuration not stated)	6.8	2.0	nt	nt	nt	nt	nt	GRK2 confirm 2=30.4;FAM quench CP2=104.0
